The values below come from PubChem BioAssay (NCI).

What all share (experiment): NCI-60 one-dose screen, 48 h (100 = growth as untreated, 0 = no growth, -100 = all killed)
What all share (settings): 10 µM unless noted

Test [1] has as its system SR leukemia.
The test system of test [2] is RPMI-8226 leukemia.
Test [3] has as its system OVCAR-8 ovarian.
Test [4] concerns OVCAR-5 ovarian.
Test [5] concerns OVCAR-4 ovarian.
Test [6] concerns SK-OV-3 ovarian.
In test [7] the test system is OVCAR-3 ovarian.
Test [8] has as its system HS 578T breast.
The subject of test [9] is NCI/ADR-RES ovarian.
Test [10] deals with T-47D breast.
In test [11] the test system is BT-549 breast.
Test [12] deals with MDA-MB-435 melanoma.
Test [13] has as its system SW-620 colon.
The test system of test [14] is MCF7 breast.
The subject of test [15] is HCT-116 colon.
In test [16] the test system is HCC-2998 colon.
Test [17] deals with KM12 colon.
The test system of test [18] is IGROV1 ovarian.

SMILES strings stand for the structures. The panel holds about 83,000 compounds, 20% with a hit somewhere; the sample as a whole holds those more often.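 A percent growth of 40 corresponds to 60% growth inhibition; 0 means no net growth; -100 means all cells died. Active threshold: below 10.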 A number with no mark means an inactive call. Activity calls are given as the source filed them.

For the molecule `O=C(CCc1nnc(Cn2cnc3nc[nH]c3c2=O)o1)c1nc2ncccc2[nH]1`, the growth in test [1] was 100%; in [2], 99.6%; in test [3] it was 100%; in [4], 100%; in test [5] it was 99.4%; in [6] it was 107%. The growth in [7] was 104%; in [8] it was 93.2%; in test [9], 100%; in test [10], 94.5%; in test [11] it was 95.9%; in test [12] it was 99.5%. The growth in test [13] is 96%; in [14] it was 97.2%; in [15] it was 97.3%; in [16], 105%; in test [17], 105%.

For `O=C(Cc1ccccc1)Nc1nc(O)c(/C=C2\C(=O)C=Cc3ccccc32)s1`, the growth in test [1] was 104%; in test [2], 106%; in test [3], 97.5%; in test [4] it was 104%; in test [5] it was 100%; in [6], 83%. The growth in test [7] was 102%; in test [8] it was 97.8%; in [9], 96.7%; in test [10], 90%; in test [11], 98.9%; in test [12], 101%. Further, the growth in test [13] was 95.7%; in test [14], 101%; in [15], 90.1%; in test [16], 110%; in test [17], 106%.

For `O=S(=O)(Nc1ccccc1)c1ccc(C2CC3(Cl)C(Cl)=C(Cl)C2(Cl)C3(Cl)Cl)cc1` (centres undefined), the growth in test [1] is 18.8%; in test [2] it was 13.8%; in [3], 55.6%; in test [4], 60.1%; in test [5], 44%; in test [6], 76%. Besides, the growth is 26% in test [7]; 54.8% in test [8]; 24.1% in test [9]; 29.4% in test [10]; 76.4% in [11]; 23.6% in [12]. Moreover, the growth in [13] is 30.7%; in test [14], 23.2%; in [15] it was 17.6%; in test [16], 53.5%; in test [17], 22.7%.

In the case of `N#Cc1c(NC(=O)c2ccccc2)sc2c1CCC(=O)C2`, the growth in [1] is 7.72% (active); in [2], -2.69% (active); in [3], 14.5%; in test [4], 22.1%; in test [5], -64.9% (active); in test [6] it was 64.7%. Besides, the growth in test [7] was -4.44% (active); in [8], 23.3%; in test [9], 5.57% (active); in [10], -24.8% (active); in test [11], 16.2%; in test [12], 2.87% (active). For the same molecule, the growth in test [13] was 11.6%; in [14] it was 4.73% (active); in test [15], 5.81% (active); in [17], 8.5% (active).

`N#Cc1c(N)nnn1Cc1cc(=O)oc2c1ccc1ccccc12`: the growth in test [1] is 105%; in test [2], 97.8%; in test [3], 96.8%; in test [4], 108%; in test [5], 108%; in test [6], 86%. For the same molecule, the growth in test [7] is 103%; in test [8], 101%; in test [9], 99.4%; in [10], 92.3%; in [11] it was 99.9%; in test [12], 105%. Further, the growth in [13] was 97.7%; in test [15], 106%; in test [16] it was 105%; in test [17] it was 103%.

Regarding `Nc1nc2c([nH]1)c1[nH]c3ccccc3c1c1[nH]c3ccccc3c21`, the growth in test [1] was -24.9% (active); in [2], -22.7% (active); in test [3], 57.5%; in test [4], 85.9%; in test [5], 66.8%; in [6], 86.1%. Further, the growth is 36.6% in test [7]; 47.2% in test [8]; 86.5% in [9]; 32.4% in test [10]; 64.6% in test [11]; 1.06% (active) in [12]. The growth in [13] was -31.5% (active); in [14], 13.6%; in test [15] it was -47.9% (active); in test [16] it was -70.6% (active); in [17], 39.5%.

Regarding `CCOc1nc(-c2ccccc2)cc2c(O)c(C(=O)NN)[nH]c(=O)c12`, the growth in [1] was 90.8%; in test [2], 103%; in test [3] it was 109%; in test [4], 106%; in test [5], 100%; in test [6], 113%. Besides, the growth was 55.2% in test [18]; 79% in test [7]; 87.6% in test [8]; 87.9% in [9]; 108% in test [10]; 126% in test [11]. Further, the growth in test [12] is 113%; in [13], 97.4%; in [15], 102%; in test [17], 104%.

In the case of `O=C(O)/C(=C\c1ccc(Cl)cc1)c1ccc(Cl)cc1`, the growth in test [1] is 96.8%; in [2], 100%; in [3], 96.3%; in test [4] it was 74.1%; in [5], 90.5%; in [6], 111%. Further, the growth in [18] was 71.2%; in [7], 101%; in test [8] it was 78%; in [9] it was 90.1%; in test [10] it was 95.9%; in test [11], 82%. Besides, the growth in test [12] was 97.2%; in test [13] it was 106%; in test [15] it was 98.1%; in test [17] it was 97.6%.

Take `CN1CCN(C(=O)c2ccc(NC(=O)Nc3ccc(-c4nc(N5CCOCC5)c5cccn5n4)cc3)cc2)CC1`: the growth was 3.45% (active) in test [1]; -2.3% (active) in test [2]; -3.62% (active) in test [3]; 0.331% (active) in [4]; -20.2% (active) in test [5]; -31.2% (active) in test [6]. For the same molecule, the growth in test [7] is -5.24% (active); in test [8] it was -28.9% (active); in test [9], 60.5%; in [10] it was -34.3% (active); in test [11], -9.61% (active); in [12], 0.865% (active). Besides, the growth in test [13] is 11%; in test [14] it was 5.32% (active); in [15], 7.02% (active); in test [16], 5.54% (active); in test [17], 9.01% (active).

On to `Cc1ccc(-c2nc(/C=C3/C(=O)Nc4ccccc43)c3ccccn23)cc1`, for which the growth was 73.4% in [1]; 79.3% in [2]; 82% in [3]; 80.5% in test [4]; 115% in test [5]; 92.6% in [6]. For the same molecule, the growth was 119% in test [7]; 85.7% in test [8]; 75.6% in test [9]; 80.7% in test [10]; 104% in [11]; 94.3% in test [12]. The growth in test [13] is 64.8%; in test [14] it was 37.2%; in test [15], 66.8%; in test [16], 109%; in [17] it was 88.4%.

On to `COc1ccc(CC(C#N)c2cc3ccccc3[nH]2)cc1` (centres undefined), for which the growth was 96.1% in [1]; 71.4% in test [2]; 90.8% in [3]; 94.1% in test [4]; 94.4% in test [6]; 94.7% in test [18]. The growth is 92% in test [7]; 90.8% in test [8]; 92.8% in test [9]; 85.5% in test [10]; 92.8% in test [11]; 82.2% in [12]. Further, the growth was 93.6% in test [13]; 94% in test [14]; 92.3% in test [15]; 87.5% in [16]; 84.7% in test [17].

Take `CN1C(=O)/C(=C/c2cn(-c3ccccc3)nc2-c2ccccc2)SC1=S`: the growth in test [1] was 109%; in test [2] it was 108%; in test [3], 105%; in test [4] it was 106%; in test [6] it was 109%; in test [18] it was 107%. In addition, the growth in test [7] is 121%; in [8], 100%; in [9], 98.1%; in test [10] it was 96.1%; in test [11], 106%; in test [12], 99.5%. Further, the growth was 98.8% in test [13]; 83.6% in test [14]; 99.8% in [15]; 115% in [16]; 102% in test [17].

As for `CNC(=O)c1c(NC(=O)c2ccc(C(F)(F)F)cc2)sc2c1CCC(=O)C2`, the growth was 3.07% (active) in test [1]; -27% (active) in [2]; 14% in test [3]; -44.7% (active) in [4]; 0.374% (active) in test [6]; -4.58% (active) in test [18]. For the same molecule, the growth was -6.89% (active) in test [7]; 12.2% in [8]; -4.29% (active) in test [9]; -15.2% (active) in [10]; -14.1% (active) in test [11]; 0.84% (active) in test [12]. The growth in test [13] was -55.8% (active); in test [14], 0.392% (active); in test [15] it was -46.4% (active); in test [16], -39.3% (active); in [17], -36.4% (active).

In the case of `O=C(/C=C/c1cccs1)c1ccc(Cl)nc1`, the growth was 82.5% in [1]; 4.19% (active) in test [2]; 99.3% in test [3]; 103% in [4]; 95.7% in test [6]; 107% in [18]. Besides, the growth in test [7] is 116%; in test [8], 105%; in test [9], 108%; in test [10], 97.3%; in test [11], 101%; in test [12], 94.2%. Also, the growth in test [13] was 105%; in test [14] it was 67.7%; in test [15], 91.1%; in test [16] it was 111%; in test [17], 104%.

Take `CN(C)CCCC1(c2ccc(F)cc2)OCc2cc(-c3cccc4[nH]ccc34)ccc21` (centres undefined): the growth is -14.9% (active) in test [1]; 39.7% in [2]; 20.5% in [3]; 70.1% in test [4]; 52.5% in [6]; 20.2% in test [18]. The growth was 31% in [7]; 31.7% in test [8]; 25.9% in test [9]; -39.2% (active) in test [10]; 73.8% in test [11]; -42.1% (active) in test [12]. In addition, the growth is -24.6% (active) in test [13], -24.1% (active) in test [14], -64% (active) in test [15] and 10.3% in test [17].

For the molecule `Clc1ccc(Nc2nnc(COc3ccccc3)c3ccccc23)cc1`, the growth in test [1] was -20.6% (active); in [2] it was -25.3% (active); in test [3], 5.02% (active); in [4], 23.1%; in [6], 9.17% (active); in [18], 16.1%. The growth in test [7] is -35.1% (active); in test [8], 14.4%; in [9], -1.13% (active); in test [10], -5.86% (active); in test [11], -9.97% (active); in [12], -3.33% (active). The growth in [13] is 15.4%; in test [14], 1.31% (active); in [15] it was 1.21% (active); in [16], 8.55% (active); in test [17], 0.179% (active).

On to `CCOC(=O)C1=NN(c2ccccc2)C(=O)/C1=C\N1C(=O)CC(=O)NC1=S`, for which the growth was 92.6% in [1]; 93.1% in [2]; 100% in test [3]; 104% in test [4]; 97.5% in test [6]; 106% in test [18]. Besides, the growth in test [7] was 101%; in test [8] it was 102%; in [9] it was 95.9%; in test [10], 85.9%; in test [11], 101%; in [12], -22.1% (active). Moreover, the growth in test [13] is 93.7%; in [14], 102%; in test [15], 101%; in test [16] it was 112%; in [17] it was 99.4%.
